For part of these data: Potency and affinity values are given separately. Calls of active or inactive are those of the source. Entries that show only a call come without a potency. Unless noted, calls follow the shape of the full dose curve.

The nature of one experiment: qHTS profiling of the MIPE4 collection as inhibitors of Plasmodium falciparum (HB3) proliferation (AID 743347; call rule not given here). As to conditions: P. falciparum HB3 in erythrocytes, SYBR Green DNA, 72 h; at 28.5 µM (top of the series) unless noted. The essentials: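 Erythrocytes infected with P. falciparum (0.3% parasitemia, 2.5% hematocrit) incubated with compounds 72 h at 37 C, 5% CO2. Lysis with saponin/Triton buffer containing SYBR Green I, overnight at room temperature in the dark; DNA fluorescence (485/535 nm) normalised to 0.29 uM artemisinin and DMSO.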
A general note: Quantitative high-throughput screening tests each substance at several concentrations.
As to `CC(NC(C)(C)C)C(=O)c1cccc(Cl)c1` (configuration not stated), the growth, % of control stood at 7.91%. In turn, `CCOC(=O)C1=C[C@@H](OC(CC)CC)[C@H](NC(C)=O)[C@@H](N)C1` yielded a growth, % of control of 98.6%.

Consider `O=C(O)CCCc1ccc(N(CCCl)CCCl)cc1`, for which the growth, % of control is 54.2%.

`C[C@]12CC[C@@H]3c4ccc(OC(=O)N(CCCl)CCCl)cc4CC[C@H]3[C@@H]1CC[C@@H]2OP(=O)(O)O` yielded a growth, % of control of 47.6%.

Molecule `Cc1onc(-c2ccccc2)c1C(=O)N[C@@H]1C(=O)N2[C@@H](C(=O)O)C(C)(C)S[C@@H]12` returned a growth, % of control of 82.7%.

Regarding `C[C@](O)(CS(=O)(=O)c1ccc(F)cc1)C(=O)Nc1ccc(C#N)c(C(F)(F)F)c1`, the growth, % of control was found to be 27.8%. On the same count and under the same terms, with `O=P(O)(O)C(O)(Cn1ccnc1)P(=O)(O)O` the figure was 72.4% [at 9.64 µM]; with `CC(C)[C@H](N)C(=O)OCCOCn1cnc2c(=O)[nH]c(N)nc21`, 102%. On the same count and under the same terms, the result for `CC(C)N(CCC(C(N)=O)(c1ccccc1)c1ccccn1)C(C)C` (configuration not stated) reads 95.7%; that for `COCCCOc1ccnc(CS(=O)c2nc3ccccc3[nH]2)c1C` (configuration not stated), 83.7%; that for `Nc1ccn(C[C@@H](CO)OCP(=O)(O)O)c(=O)n1`, 81.6% [at 9.64 µM]. Same read-out and setting: the result for `O=P1(N(CCCl)CCCl)NCCCO1` (configuration not stated) reads 65.9%.

Assay in another experiment: not given
As to conditions: Ebola virus entry assay, blue channel fluorescence.
Turning to `Cc1nnc(SCC2=C(C(=O)O)N3C(=O)[C@@H](NC(=O)Cn4cnnn4)[C@H]3SC2)s1`, the result was inactive. Take `COc1cccc2c1C(=O)c1c(O)c3c(c(O)c1C2=O)C[C@@](O)(C(C)=O)C[C@H]3O[C@H]1C[C@H](N)[C@H](O)[C@H](C)O1`: the AC50 (as a rule, the concentration giving half of the maximal activity seen) is 6.31 µM (active). `CC(O)(P(=O)(O)O)P(=O)(O)O`: the molecule was called inactive. The same measure, in the same setting: with `CC(NC(C)(C)C)C(=O)c1cccc(Cl)c1` (configuration not stated) the entry was “inactive”; with `CCOC(=O)C1=C[C@@H](OC(CC)CC)[C@H](NC(C)=O)[C@@H](N)C1`, “inactive”; with `CCC1(C)CC(=O)NC1=O` (configuration not stated), “inactive”. Consider `NC(N)=NC(=O)Cc1c(Cl)cccc1Cl`, for which the outcome was inactive. Same read-out and setting: with `O=C(O)CCCc1ccc(N(CCCl)CCCl)cc1` the entry was “inactive”; with `NS(=O)(=O)c1cc(C2(O)NC(=O)c3ccccc32)ccc1Cl` (configuration not stated), “inactive”; with `C[C@]12CC[C@@H]3c4ccc(OC(=O)N(CCCl)CCCl)cc4CC[C@H]3[C@@H]1CC[C@@H]2OP(=O)(O)O`, “inactive”. For the molecule `O=C1[O][Bi][O]c2ccccc21`, the call was inactive. `CC(=O)S[C@@H]1CC2=CC(=O)CC[C@]2(C)[C@H]2CC[C@@]3(C)[C@@H](CC[C@@]34CCC(=O)O4)[C@H]12`: the call was inactive. As to `Cc1onc(-c2ccccc2)c1C(=O)N[C@@H]1C(=O)N2[C@@H](C(=O)O)C(C)(C)S[C@@H]12`, the outcome was inactive.

Take `C[C@](O)(CS(=O)(=O)c1ccc(F)cc1)C(=O)Nc1ccc(C#N)c(C(F)(F)F)c1`: the result was inactive. Same read-out and setting: the result for `CC(C=CC1=C(C)CCCC1(C)C)=CC=CC(C)=CC(=O)O` reads “inactive”; that for `COc1c(N2C[C@@H]3CCCN[C@@H]3C2)c(F)cc2c(=O)c(C(=O)O)cn(C3CC3)c12`, “inactive”. Same read-out and setting: the result for `CC(=O)N1CCN(c2ccc(OC[C@H]3CO[C@](Cn4ccnc4)(c4ccc(Cl)cc4Cl)O3)cc2)CC1` reads “inactive”. On the same count and under the same terms, the result for `O=P(O)(O)C(O)(Cn1ccnc1)P(=O)(O)O` reads “inactive”; that for `CN=C(NC#N)NCCSCc1nc[nH]c1C`, “inactive”; that for `CC(C)[C@H](N)C(=O)OCCOCn1cnc2c(=O)[nH]c(N)nc21`, “inactive”. As for `CC(C)N(CCC(C(N)=O)(c1ccccc1)c1ccccn1)C(C)C` (configuration not stated), the molecule was called inactive. In the case of `COCCCOc1ccnc(CS(=O)c2nc3ccccc3[nH]2)c1C` (configuration not stated), the molecule was classed as inactive. Turning to `N[C@@H](Cc1cc(I)c(Oc2ccc(O)c(I)c2)c(I)c1)C(=O)O`, the call was inactive. For `C[C@H](CS)C(=O)N1CCC[C@H]1C(=O)O`, the molecule was classed as inactive. Still for that read-out and setting: the result for `Nc1ccn(C[C@@H](CO)OCP(=O)(O)O)c(=O)n1` reads “inactive”; that for `CC(C)C[C@H](CN)CC(=O)O`, “inactive”; that for `NC(=O)COCCN1CCN(C(c2ccccc2)c2ccc(Cl)cc2)CC1` (configuration not stated), “inactive”.

On to `O=P1(N(CCCl)CCCl)NCCCO1` (configuration not stated), for which the call was inactive.

Assay in the next experiment: not given
The note with it: Ebola virus entry assay, green fluorescence channel.
In the case of `Cc1nnc(SCC2=C(C(=O)O)N3C(=O)[C@@H](NC(=O)Cn4cnnn4)[C@H]3SC2)s1`, the call was inactive.

In the case of `CC(O)(P(=O)(O)O)P(=O)(O)O`, the molecule was classed as inactive. Still for that read-out and setting: with `CC(NC(C)(C)C)C(=O)c1cccc(Cl)c1` (configuration not stated) the entry was “inactive”. Same read-out and setting: the result for `CCOC(=O)C1=C[C@@H](OC(CC)CC)[C@H](NC(C)=O)[C@@H](N)C1` reads “inactive”. On the same count and under the same terms, the result for `CCC1(C)CC(=O)NC1=O` (configuration not stated) reads “inactive”. `NC(N)=NC(=O)Cc1c(Cl)cccc1Cl`: the result was inactive. Regarding `O=C(O)CCCc1ccc(N(CCCl)CCCl)cc1`, the result was inactive. On the same count and under the same terms, the result for `CCOc1cc(CC(=O)N[C@@H](CC(C)C)c2ccccc2N2CCCCC2)ccc1C(=O)O` reads “inactive”. In the case of `NS(=O)(=O)c1cc(C2(O)NC(=O)c3ccccc32)ccc1Cl` (configuration not stated), the molecule was called inactive. On the same count and under the same terms, with `Nc1ccn([C@@H]2CS[C@H](CO)O2)c(=O)n1` the entry was “inactive”; with `CO[C@@]1(NC(=O)Cc2cccs2)C(=O)N2C(C(=O)O)=C(COC(N)=O)CS[C@@H]21`, “inactive”. Still for that read-out and setting: with `Nc1nc(/C(=C/CC(=O)O)C(=O)N[C@@H]2C(=O)N3C(C(=O)O)=CCS[C@H]23)cs1` the entry was “inactive”; with `C[C@]12CC[C@@H]3c4ccc(OC(=O)N(CCCl)CCCl)cc4CC[C@H]3[C@@H]1CC[C@@H]2OP(=O)(O)O`, “inactive”.

`NC[C@H]1O[C@H](O[C@H]2[C@H](O)[C@@H](O[C@H]3O[C@H](CO)[C@@H](O)[C@H](N)[C@H]3O)[C@H](N)C[C@@H]2N)[C@H](O)[C@@H](O)[C@@H]1O`: the result was inactive.

With `CCCC(C)(COC(N)=O)COC(N)=O`, the result was inactive. Consider `O=C1CN=C(c2ccccc2)c2cc([N+](=O)[O-])ccc2N1`, for which the outcome was inactive. Still for that read-out and setting: with `Cc1onc(-c2ccccc2)c1C(=O)N[C@@H]1C(=O)N2[C@@H](C(=O)O)C(C)(C)S[C@@H]12` the entry was “inactive”; with `C[C@](O)(CS(=O)(=O)c1ccc(F)cc1)C(=O)Nc1ccc(C#N)c(C(F)(F)F)c1`, “inactive”; with `COc1c(N2C[C@@H]3CCCN[C@@H]3C2)c(F)cc2c(=O)c(C(=O)O)cn(C3CC3)c12`, “inactive”. Same read-out and setting: with `CC(=O)N1CCN(c2ccc(OC[C@H]3CO[C@](Cn4ccnc4)(c4ccc(Cl)cc4Cl)O3)cc2)CC1` the entry was “inactive”; with `O=P(O)(O)C(O)(Cn1ccnc1)P(=O)(O)O`, “inactive”; with `CCC1=C(C)CN(C(=O)NCCc2ccc(S(=O)(=O)NC(=O)NC3CCC(C)CC3)cc2)C1=O` (configuration not stated), “inactive”. Same read-out and setting: with `CN=C(NC#N)NCCSCc1nc[nH]c1C` the entry was “inactive”; with `CC(C)[C@H](N)C(=O)OCCOCn1cnc2c(=O)[nH]c(N)nc21`, “inactive”; with `CC(C)N(CCC(C(N)=O)(c1ccccc1)c1ccccn1)C(C)C` (configuration not stated), “inactive”.

On to `O=c1[nH]c(=O)n([C@H]2C[C@H](O)[C@@H](CO)O2)cc1F`, for which the call was inactive. Same read-out and setting: with `COCCCOc1ccnc(CS(=O)c2nc3ccccc3[nH]2)c1C` (configuration not stated) the entry was “inactive”; with `Nc1nc2[nH]cc(CCc3ccc(C(=O)N[C@@H](CCC(=O)O)C(=O)O)cc3)c2c(=O)[nH]1`, “inactive”; with `CCOC(=O)[C@H](CCc1ccccc1)N[C@@H](C)C(=O)N1[C@H](C(=O)O)C[C@H]2CCCC[C@@H]21`, “inactive”. Regarding `Nc1ccn(C[C@@H](CO)OCP(=O)(O)O)c(=O)n1`, the molecule was called inactive.

Take `CC(C)C[C@H](CN)CC(=O)O`: the molecule was classed as inactive. As for `O=P1(N(CCCl)CCCl)NCCCO1` (configuration not stated), the call was inactive.

These data come from PubChem BioAssay (NCATS).
